Data taken from paper PMC5700166.
Numbering of substitutions follows the chain as printed.

Key:
Test in all cases: protein-binding microarray (PBM); PBM: ~300 nM protein, 6 mM HEPES pH 7.8, 80 mM KCl, 0.5 mM EDTA, 0.5 mM EGTA, 6% glycerol, 35 ng/ul poly-dIdC, 1% milk, 1 h, room temperature; Ap Aiptasia and Nv Nematostella (sea anemones) / Co Capsaspora / Aq Amphimedon (sponge) / Dm Drosophila / Hu human; RHD is the Rel homology domain; high values mean tight binding
Conditions in all cases: dsDNA, one strand shown
GST-Ap-NF-kB RHD = target: T1, GST-Ap-NF-kB RHD (Exaiptasia pallida (Aiptasia), UniProt A0A913YAJ5 2-422)
T1 sequence: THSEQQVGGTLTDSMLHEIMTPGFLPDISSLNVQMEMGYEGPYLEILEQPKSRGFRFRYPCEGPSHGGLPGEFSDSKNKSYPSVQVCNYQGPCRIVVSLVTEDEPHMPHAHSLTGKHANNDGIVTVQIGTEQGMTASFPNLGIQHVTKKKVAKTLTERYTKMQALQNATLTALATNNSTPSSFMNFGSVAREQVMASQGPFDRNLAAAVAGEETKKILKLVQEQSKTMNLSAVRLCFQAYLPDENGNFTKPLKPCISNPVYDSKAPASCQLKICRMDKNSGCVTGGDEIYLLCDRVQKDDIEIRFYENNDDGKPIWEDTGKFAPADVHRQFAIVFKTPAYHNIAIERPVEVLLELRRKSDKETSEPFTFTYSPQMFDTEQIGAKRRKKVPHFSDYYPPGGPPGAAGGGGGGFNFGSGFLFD

[1] = target: T2, GST-Nv-NF-kB (Cys allele) (Nematostella vectensis, UniProt E5G601 2-411)
T2 sequence: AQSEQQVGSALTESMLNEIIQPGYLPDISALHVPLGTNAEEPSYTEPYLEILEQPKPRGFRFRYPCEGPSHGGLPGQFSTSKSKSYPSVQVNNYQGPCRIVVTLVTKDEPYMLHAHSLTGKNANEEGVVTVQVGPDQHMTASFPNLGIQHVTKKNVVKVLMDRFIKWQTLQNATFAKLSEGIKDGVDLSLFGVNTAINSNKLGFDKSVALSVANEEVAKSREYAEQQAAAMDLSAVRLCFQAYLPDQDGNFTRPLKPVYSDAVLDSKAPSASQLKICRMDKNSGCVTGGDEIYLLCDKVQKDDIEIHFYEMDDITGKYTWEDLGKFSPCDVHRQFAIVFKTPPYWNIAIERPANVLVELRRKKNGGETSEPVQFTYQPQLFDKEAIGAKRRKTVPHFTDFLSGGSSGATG

[2] = target: T3, GST-Nv-NF-kB (Ser allele) (Nematostella vectensis, UniProt A7UNT2 2-411)
T3 sequence: T2 sequence with Q21R, C66S, S207N, E215Q, V217A, E225K, A268E, D399E

GST-Co-NF-kB = target: T4, GST-Co-NF-kB (Capsaspora owczarzaki, UniProt F1ARL5 200-546)
T4 sequence: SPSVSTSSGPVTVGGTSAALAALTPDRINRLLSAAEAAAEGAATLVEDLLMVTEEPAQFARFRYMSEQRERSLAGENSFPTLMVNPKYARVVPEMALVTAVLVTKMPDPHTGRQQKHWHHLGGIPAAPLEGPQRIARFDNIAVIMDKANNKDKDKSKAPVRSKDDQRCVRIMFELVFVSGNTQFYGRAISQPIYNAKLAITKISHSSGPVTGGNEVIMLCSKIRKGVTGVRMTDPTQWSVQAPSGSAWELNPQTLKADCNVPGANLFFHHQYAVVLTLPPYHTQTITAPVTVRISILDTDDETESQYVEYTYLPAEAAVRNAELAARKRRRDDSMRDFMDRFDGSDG

GST-Dm-Relish = target: T5, GST-Dm-Relish (Drosophila melanogaster, UniProt Q94527 99-473)
T5 sequence: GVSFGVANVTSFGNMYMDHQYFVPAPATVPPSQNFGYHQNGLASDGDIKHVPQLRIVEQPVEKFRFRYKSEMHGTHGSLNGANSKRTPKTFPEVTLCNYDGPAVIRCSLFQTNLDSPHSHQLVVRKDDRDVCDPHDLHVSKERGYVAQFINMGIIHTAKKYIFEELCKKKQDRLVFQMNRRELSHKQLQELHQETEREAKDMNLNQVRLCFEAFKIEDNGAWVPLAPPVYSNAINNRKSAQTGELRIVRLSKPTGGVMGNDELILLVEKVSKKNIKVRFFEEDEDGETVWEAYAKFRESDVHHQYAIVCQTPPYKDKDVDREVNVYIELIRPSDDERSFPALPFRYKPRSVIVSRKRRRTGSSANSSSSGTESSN

GST-Aq-NF-kB = target: T6, GST-Aq-NF-kB (Amphimedon queenslandica, UniProt A9Y5G7 2-389)
T6 sequence: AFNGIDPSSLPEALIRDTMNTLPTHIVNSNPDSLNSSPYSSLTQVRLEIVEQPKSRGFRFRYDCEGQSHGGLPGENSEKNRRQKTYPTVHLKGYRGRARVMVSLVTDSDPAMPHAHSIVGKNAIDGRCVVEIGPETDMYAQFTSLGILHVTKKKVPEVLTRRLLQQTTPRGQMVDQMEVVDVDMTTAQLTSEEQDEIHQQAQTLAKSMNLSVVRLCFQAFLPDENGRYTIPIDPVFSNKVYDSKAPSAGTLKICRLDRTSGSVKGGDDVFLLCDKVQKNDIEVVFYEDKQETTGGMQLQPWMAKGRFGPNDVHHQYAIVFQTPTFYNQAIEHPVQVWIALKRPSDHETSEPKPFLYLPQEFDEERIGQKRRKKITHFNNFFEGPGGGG

GST-Hu-p50 = GST-Hu-p50 (Homo sapiens, UniProt P19838 7-356)
GST-Hu-p50, sequence (P19838 7-356): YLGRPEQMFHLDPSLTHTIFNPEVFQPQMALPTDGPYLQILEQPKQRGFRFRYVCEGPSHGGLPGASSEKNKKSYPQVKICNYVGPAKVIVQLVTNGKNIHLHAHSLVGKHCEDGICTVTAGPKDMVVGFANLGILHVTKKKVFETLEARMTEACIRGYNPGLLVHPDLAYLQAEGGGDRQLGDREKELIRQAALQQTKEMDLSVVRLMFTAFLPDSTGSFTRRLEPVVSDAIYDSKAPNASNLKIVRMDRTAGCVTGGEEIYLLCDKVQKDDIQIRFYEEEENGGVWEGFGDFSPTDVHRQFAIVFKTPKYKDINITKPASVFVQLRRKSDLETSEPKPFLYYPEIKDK

CCGATTAACATCATGGGGGAAAATGATGTTAATCGGGTCTTGATTCGCTTGACGCTGCTG
binding signal (GST-Ap-NF-kB RHD): 5.67 z-score | binding signal [1]: 6.78 z-score | binding signal [2]: 9.23 z-score | binding signal (GST-Co-NF-kB): 10.9 z-score | binding signal (GST-Dm-Relish): 3.09 z-score | binding signal (GST-Aq-NF-kB): 5.39 z-score | binding signal (GST-Hu-p50): 6.88 z-score

CCGATTAACATCACCGTCCCCCCTGATGTTAATCGGGTCTTGATTCGCTTGACGCTGCTG
binding signal (GST-Ap-NF-kB RHD): 4.94 z-score | binding signal [1]: 4.43 z-score | binding signal [2]: 4.21 z-score | binding signal (GST-Co-NF-kB): 5.1 z-score | binding signal (GST-Dm-Relish): 4.4 z-score | binding signal (GST-Aq-NF-kB): 4.34 z-score | binding signal (GST-Hu-p50): 4.08 z-score

CCGATTAACATCATAAATCCCCATGATGTTAATCGGGTCTTGATTCGCTTGACGCTGCTG
binding signal (GST-Ap-NF-kB RHD): 6.78 z-score | binding signal [1]: 7.56 z-score | binding signal [2]: 9.37 z-score | binding signal (GST-Co-NF-kB): 3.91 z-score | binding signal (GST-Dm-Relish): 7.13 z-score | binding signal (GST-Aq-NF-kB): 5.14 z-score | binding signal (GST-Hu-p50): 7.11 z-score

CCGATTAACATCAAAAAGTCCCTTGATGTTAATCGGGTCTTGATTCGCTTGACGCTGCTG
binding signal (GST-Ap-NF-kB RHD): 7.48 z-score | binding signal [1]: 10.3 z-score | binding signal [2]: 9.76 z-score | binding signal (GST-Co-NF-kB): 1.63 z-score | binding signal (GST-Dm-Relish): 8.86 z-score | binding signal (GST-Aq-NF-kB): 8.25 z-score | binding signal (GST-Hu-p50): 6.97 z-score

CCGATTAACATCAGGGAAATCCATGATGTTAATCGGGTCTTGATTCGCTTGACGCTGCTG
binding signal (GST-Ap-NF-kB RHD): 4.11 z-score | binding signal [1]: 5.43 z-score | binding signal [2]: 5.07 z-score | binding signal (GST-Co-NF-kB): 3.28 z-score | binding signal (GST-Dm-Relish): 5.65 z-score | binding signal (GST-Aq-NF-kB): 5.63 z-score | binding signal (GST-Hu-p50): 3.96 z-score

CCGATTAACATCAGAATCTCCCCTGATGTTAATCGGGTCTTGATTCGCTTGACGCTGCTG
binding signal (GST-Ap-NF-kB RHD): 7.81 z-score | binding signal [1]: 6.42 z-score | binding signal [2]: 6.73 z-score | binding signal (GST-Co-NF-kB): 6.25 z-score | binding signal (GST-Dm-Relish): 3.02 z-score | binding signal (GST-Aq-NF-kB): 5.81 z-score | binding signal (GST-Hu-p50): 5.32 z-score

CCGATTAACATCAAAAAACCACCTGATGTTAATCGGGTCTTGATTCGCTTGACGCTGCTG
binding signal (GST-Ap-NF-kB RHD): 4.79 z-score | binding signal [1]: 5.1 z-score | binding signal [2]: 7.1 z-score | binding signal (GST-Co-NF-kB): 1.37 z-score | binding signal (GST-Dm-Relish): 8.7 z-score | binding signal (GST-Aq-NF-kB): 5.41 z-score | binding signal (GST-Hu-p50): 6.81 z-score

CCGATTAACATCACGGGGAAACCTGATGTTAATCGGGTCTTGATTCGCTTGACGCTGCTG
binding signal (GST-Ap-NF-kB RHD): 7.51 z-score | binding signal [1]: 7.32 z-score | binding signal [2]: 9.2 z-score | binding signal (GST-Co-NF-kB): 8.87 z-score | binding signal (GST-Dm-Relish): 7.04 z-score | binding signal (GST-Aq-NF-kB): 6.23 z-score | binding signal (GST-Hu-p50): 5.72 z-score

CCGATTAACATCAAAAATTCCCGTGATGTTAATCGGGTCTTGATTCGCTTGACGCTGCTG
binding signal (GST-Ap-NF-kB RHD): 5.97 z-score | binding signal [1]: 8.78 z-score | binding signal [2]: 8.06 z-score | binding signal (GST-Co-NF-kB): 6.08 z-score | binding signal (GST-Dm-Relish): 7.67 z-score | binding signal (GST-Aq-NF-kB): 7.49 z-score | binding signal (GST-Hu-p50): 5.55 z-score

CCGATTAACATCAGGGGGTTACCTGATGTTAATCGGGTCTTGATTCGCTTGACGCTGCTG
binding signal (GST-Ap-NF-kB RHD): 8.27 z-score | binding signal [1]: 6.63 z-score | binding signal [2]: 5.92 z-score | binding signal (GST-Co-NF-kB): 4.04 z-score | binding signal (GST-Dm-Relish): 9.18 z-score | binding signal (GST-Aq-NF-kB): 8.61 z-score | binding signal (GST-Hu-p50): 5.51 z-score

CCGATTAACATCAAGGGAATGCCTGATGTTAATCGGGTCTTGATTCGCTTGACGCTGCTG
binding signal (GST-Ap-NF-kB RHD): 2.72 z-score | binding signal [1]: 3.58 z-score | binding signal [2]: 2.83 z-score | binding signal (GST-Co-NF-kB): 1.06 z-score | binding signal (GST-Dm-Relish): 2.97 z-score | binding signal (GST-Aq-NF-kB): 4.2 z-score | binding signal (GST-Hu-p50): 1.87 z-score
